Screens from PubChem.
Hits are enriched below; roughly 1.7% of the tested compounds scored in any of these assays.
m5-HT2A agonist = agonists of mouse serotonin 5-HT2A receptor (HTR2A). P35363. CHO-K1 mHTR2A beta-arrestin complementation, luminescence; percent of 30 µM serotonin response. activation, % at 7.6 µM. actives 0.66% (n = 360,000);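 active = activation above a run cutoff, the mean activation of all tested compounds plus 3 SD, cut at about 14% in these data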
Target sequence (P35363 whole entry, looked up): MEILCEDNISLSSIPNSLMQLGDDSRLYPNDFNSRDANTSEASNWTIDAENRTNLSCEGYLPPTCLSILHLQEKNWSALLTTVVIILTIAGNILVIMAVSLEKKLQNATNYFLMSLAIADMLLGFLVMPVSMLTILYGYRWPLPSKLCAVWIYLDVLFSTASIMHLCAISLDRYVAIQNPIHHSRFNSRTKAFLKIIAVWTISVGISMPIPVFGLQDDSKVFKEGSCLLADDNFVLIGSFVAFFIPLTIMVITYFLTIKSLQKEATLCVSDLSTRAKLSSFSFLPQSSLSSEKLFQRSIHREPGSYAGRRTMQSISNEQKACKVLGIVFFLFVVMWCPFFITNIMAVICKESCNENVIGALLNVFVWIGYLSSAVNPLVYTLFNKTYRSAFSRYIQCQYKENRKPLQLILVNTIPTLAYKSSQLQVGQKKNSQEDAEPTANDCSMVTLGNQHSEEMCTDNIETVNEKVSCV
LANA-H2B inh = blocks KSHV LANA binding to histone H2A/H2B; AID 2629; inhibition, % (concentration not given with the values); actives 0.6% (n = 320,000); cell-free LANA-H2A/H2B peptide, fluorescence polarization; in the data active = inhibition mostly above about 10%, no sharp cut-off; inactive = mostly below about 6.7%
HDAC3 inh = blocks human histone deacetylase 3; recombinant HDAC3, fluorogenic peptide/trypsin coupled, fluorescence; inhibition, % at 8.3 µM; actives 0.15% (n = 320,000); in the data active = inhibition above about 26%, passing the limit was not always enough; inconclusive = no clear call, values can overlap the other calls
CTSL1 counter = cathepsin L1 inhibition, PFM18AAP counter-screen | recombinant F. hepatica cathepsin L1, Z-Leu-Arg-MCA fluorescence | inhibition, % at 5.96 µM | actives 0.49% (n = 300,000) | AID 1906;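 active = inhibition above the mean of all tested compounds plus 3 SD, set per screening campaign, cut at about 17% in these data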
Each line names hits and unclear results; the compound was inactive in the other large screens.

CCS(=O)(=O)c1ccc2oc(SCC(=O)c3c(N)n(C4CC4)c(=O)[nH]c3=O)nc2c1	LANA-H2B inh 47 (no result: CTSL1 counter)
C=C(C)Cn1c(C2CC(=O)N(Cc3ccccc3)C2)nc2ccccc21 (configuration not stated)	none
CC(C)Oc1cccc(C(=O)C2CCCN(C(=O)c3cncs3)C2)c1 (configuration not stated)	none
COc1cc(OC)cc(-c2c(C#Cc3ccsc3)c3cc(-c4ccc5c(c4)OCCO5)ccc3n2C)c1	none (no result: CTSL1 counter)
Cc1ccc(C)c(S(=O)(=O)N2CCCN(C)CC2)c1	none
Cc1ccc(NC(=O)CN2C(=O)C3CCCCN3C(=O)c3ccccc32)cc1 (configuration not stated)	none
C=CCN1CN(S(=O)(=O)c2cccc(Cl)c2)c2nc3ccccc3nc21	CTSL1 counter 17
O=C(COC(=O)COc1ccccc1)NCc1ccco1	LANA-H2B inh 18
CCOc1cccc(C2C(C(=O)c3ccc(C)o3)=C(O)C(=O)N2c2nccs2)c1 (configuration not stated)	LANA-H2B inh 15
CC(C)(C)N=C1NN=C(c2ccc(Cl)cc2)CS1	CTSL1 counter 21
Cc1cc(C)cc(Oc2coc3cc(O)ccc3c2=O)c1	CTSL1 counter 17
O=C(c1ccc(-c2ccccc2)c(F)c1)C1CCCN(C(=O)c2cncs2)C1 (configuration not stated)	LANA-H2B inh 14.4
CCCOc1ccc(C(=O)O)cc1	none
Cc1ccc(C)c(N2CCN(CCCNC(=O)Cn3c(=O)c4cccn4c4cccnc43)CC2)c1	none
COc1cc(C(=O)Nc2c(C)cc(C)cc2C)c([N+](=O)[O-])cc1OC	CTSL1 counter 22
NC(=S)N/N=C/c1ccc(-c2ccc(Cl)c(Cl)c2)o1	CTSL1 counter 23
Cc1ccc(C(=O)n2cnnc2N)cc1	HDAC3 inh 44
CC(=O)Nc1cccc(-c2ccnc3c2CC(C(=O)Nc2cccc(OC(F)(F)F)c2)O3)c1 (configuration not stated)	none (no result: LANA-H2B inh, HDAC3 inh, CTSL1 counter)
c1ccc(-n2cc(CN3CCCC(CN4CCCC4)C3)c(-c3ccc4c(c3)OCO4)n2)cc1 (configuration not stated)	LANA-H2B inh 21.2
Cc1ccc(NC(=O)CSc2nc(N)cc(N)n2)cc1S(=O)(=O)N1CCOCC1	LANA-H2B inh 19.3
Nc1cccc(-c2cn(-c3cc4cc(C#CC5(O)CCCCC5)ccc4oc3=O)nn2)c1	none (no result: CTSL1 counter)
COc1cccc2c1C1COC3C4CC(C(=O)O)C(C(C2)N13)N4C (configuration not stated)	none (no result: LANA-H2B inh, HDAC3 inh, CTSL1 counter)
O=S(=O)(c1ccccc1F)N1CCC(c2nc3ccccc3[nH]2)CC1	none
CCOP(=O)(OCC)C(NC(=O)c1cc([N+](=O)[O-])cc([N+](=O)[O-])c1)C(F)(F)F (configuration not stated)	CTSL1 counter 40
COc1ccc(CC(=O)N/N=C/c2ccc(-c3cccc(C(=O)O)c3)o2)cc1OC	LANA-H2B inh 8.8
O=C(CN1C(=O)c2ccccc2C1=O)Oc1ccc(F)cc1	none (no result: m5-HT2A agonist)
COC(=O)N1CCN(c2ccc(Cl)c(Cl)c2)CC1	none
O=C(N=C1SC2CS(=O)(=O)CC2N1c1ccc(F)cc1)C1CCCCC1 (configuration not stated)	none
CCCOC(=O)c1ccc(NC(=O)C(=O)NCC2CCCO2)cc1 (configuration not stated)	none
O=C(Cn1ccc2cc(S(=O)(=O)N3CCCC3)ccc21)NCCc1ccccc1	LANA-H2B inh 12
O=C(O)CCCNc1cc(N2CCN(C(=O)c3ccco3)CC2)c2noc3c2c1C(=O)c1ccccc1-3	none
CC(NC(=O)COC(=O)c1ccc([N+](=O)[O-])s1)c1ccccc1 (configuration not stated)	CTSL1 counter 33
CC(C)Cn1c(N)c(C(=O)COC(=O)[C@H](C)NC(=O)c2ccccc2Cl)c(=O)n(C)c1=O	CTSL1 counter 20
NC(=S)N/N=C\c1ccc(-c2cccc(Cl)c2Cl)o1	CTSL1 counter 19
Cc1ccc(-c2nnc(Nc3ccc(O)cc3)c3ccccc23)cc1S(=O)(=O)NCCO	none (no result: CTSL1 counter)
CCN(c1ccccc1)S(=O)(=O)c1ccc(OC)c(NC(=O)CN(C)C)c1	LANA-H2B inh 94
CC(=O)Nc1ccc(OCC(O)Cn2ccnc2)cc1 (configuration not stated)	none
O=c1[nH]c([N+](=O)[O-])nn1C(c1ccccc1)c1ccccc1	none
CC(Sc1n[nH]c(N)n1)C(=O)NC1CCCCC1C (configuration not stated)	none
CN(C)C1(CNC(=O)C2CCC(=O)N(Cc3ccc(Cl)cc3)C2)CCCCC1 (configuration not stated)	LANA-H2B inh 11
CCN(Cc1ccccc1)C(=O)Cn1c(=O)n(CCC(=O)N2CCCCC2)c(=O)c2sccc21	none
COC(=O)c1cc(NC(=O)c2ccccc2F)cc(C(=O)OC)c1	LANA-H2B inh 22
CCCCNC(=O)OC(C)CNC(=O)Oc1cccc(C)c1 (configuration not stated)	CTSL1 counter 26
CCOc1ccccc1NC(=O)c1csc(C)c1C	none
O=C1C(Cl)=C(NCCN2CCCCC2)C(=O)c2ccccc21	CTSL1 counter 53.6
COc1cc2c(cc1OC)-c1cc(NC3CCCC3)nc(=O)n1CC2	none
CC1Sc2ccc(S(=O)(=O)CCC(=O)N3CCN(c4cccc(Cl)c4)CC3)cc2NC1=O (configuration not stated)	LANA-H2B inh 30.4
CCCCCCOc1ccc(/C=C/C(=O)N2CCOCC2)cc1OC	LANA-H2B inh 11
Cc1cccc([C@@H]2[C@@H]3C(=O)N(Cc4ccccc4)C(=O)[C@@H]3[C@]3(Cc4ccccc4)C(=O)N(c4ccc(C(F)(F)F)cc4)C(=O)N23)c1	none
CCOc1ccc(C(=O)Nc2ccc(NC(=O)c3ccccc3)c(C)c2)cc1[N+](=O)[O-]	none (no result: CTSL1 counter)
CC1CCCCN1C(=O)CCNC(=O)Cn1cnc2ccccc2c1=O (configuration not stated)	none
Cc1ccc(C(=O)Nc2cccc(S(=O)(=O)N3CCCCC3)c2)cc1[N+](=O)[O-]	none (no result: CTSL1 counter)
CCCOc1ccc(C(=O)ON=C2CCN(C)CC2)cc1	LANA-H2B inh 31
CCOC(=O)[C@H]1O[C@@H]1C(=O)N[C@@H](CC(C)C)C(=O)NCCC(C)C	CTSL1 counter 106
Cc1cc(S(=O)(=O)Nc2nc(CN3CCOCC3)nc3sc4c(c23)CCC4)ccc1F	none (no result: CTSL1 counter)
COC(=O)C1CCN(C(=O)c2ccc(Cl)c(S(=O)(=O)NCc3cccnc3)c2)CC1	LANA-H2B inh 43
O=C(COC(=O)c1ccc([N+](=O)[O-])s1)NC(=O)NCc1ccccc1	CTSL1 counter 18
O=C(N/N=C/c1ccc(OCc2ccccc2)cc1)c1ccco1	CTSL1 counter 22
COC(CNS(=O)(=O)c1cc2c3c(c1)CCN3C(=O)CC2)OC	none
O=[N+]([O-])c1cc([N+](=O)[O-])c(Oc2ccc(Br)cc2Br)cc1NN1CCCCC1	none
Cc1ccc(NC2=C(Cl)C(=O)OC2OC(=O)c2ccco2)cc1C (configuration not stated)	CTSL1 counter 54
O=C(NCc1ccncc1)C(=O)NC1CC1	LANA-H2B inh active
